Experiment [1] deals with Lysosomal acid glucosylceramidase (Homo sapiens) (UniProt P04062). Nature of the experiment: Glucocerebrosidase-p2 (AID 348; in the data active = potency below about 10 µM; also: potency is read from the fitted curve at half-maximal effect). The note with it: purified GBA, blue fluorogenic substrate, 40 min. A digest of the protocol:
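Compounds titrated from 0.6 nM upwards against 0.2 nM enzyme in pH 5.9 citric acid/KH2PO4, taurocholate, tween-20; blue fluorogenic substrate 80 uM, 40 min room temperature, stopped and read Ex 365/Em 440 for AC50.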

A short description of experiment [2]: AP1 Signaling Pathway (AID 357).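 Also: ME-180 reporter cells stimulated with EGF at its EC50 level; % is scaled to controls: 0 for no effect and ±100 for the full control effect.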 The note with it: ME-180 AP-1-bla reporter, EGF-induced, beta-lactamase ratio, 5 h; at 7.69 µM (top of the series) unless noted. The method in brief:
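Cells are seeded overnight, exposed to compound titrations and an EC50 level of EGF for 5 hours at 37 °C, then loaded with CCF4 dye for 2.5 hours. Beta-lactamase activity under the AP-1 element is read as a blue/green ratio.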

Experiment [3] can be described thus: NFAT Signaling Pathway (AID 444).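 Also: carbachol stimulus at about its EC50 of 1 µM final; % is scaled to controls: 0 for no effect and ±100 for the full control effect.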 The note with it: Jurkat NFAT-bla M1, carbachol, beta-lactamase ratio, 5 h; at 7.69 µM (top of the series) unless noted. A digest of the protocol: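 Read-out: CCF4 FRET ratio (460 nm/530 nm) after 1 h RT dye loading, used for %activity and AC50 from titration series. Cells: Jurkat NFAT-β-lactamase/M1 line, treated with compound plus 1 uM carbachol for 5 h, 37 °C.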

Experiment [4] is described as follows: Stat Signaling Pathway (AID 446).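 Also: ME-180 cervical cancer cells given 40 pM IL-6 alongside compound; SIE-controlled beta-lactamase reporter measured as 460/530 nm FRET emission ratio; % is scaled to controls: 0 for no effect and ±100 for the full control effect.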 The note with it: ME-180 SIE beta-lactamase reporter, IL-6 stimulated, 5 h; at 7.69 µM (top of the series) unless noted. The method in brief:
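Screening format detects activators and inhibitors alike: ME-180 SIE-bla cells stimulated at 40 pM IL-6 for 5 hrs with compound, then dual-emission beta-lactamase read at 405 nm excitation.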

Experiment [5] deals with Glucocorticoid receptor (Homo sapiens) (UniProt P04150). Nature of the experiment: GR-GFP Redistribution (AID 450;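 active = compounds whose dose series gives a full or clear partial fitted curve of increased nuclear translocation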; also: potency is read from the fitted curve at half-maximal effect). The note with it: U2OS GR-GFP nuclear translocation, laser cytometry, 2 h.
Sequence of Glucocorticoid receptor (Homo sapiens) (P04150 whole entry, looked up): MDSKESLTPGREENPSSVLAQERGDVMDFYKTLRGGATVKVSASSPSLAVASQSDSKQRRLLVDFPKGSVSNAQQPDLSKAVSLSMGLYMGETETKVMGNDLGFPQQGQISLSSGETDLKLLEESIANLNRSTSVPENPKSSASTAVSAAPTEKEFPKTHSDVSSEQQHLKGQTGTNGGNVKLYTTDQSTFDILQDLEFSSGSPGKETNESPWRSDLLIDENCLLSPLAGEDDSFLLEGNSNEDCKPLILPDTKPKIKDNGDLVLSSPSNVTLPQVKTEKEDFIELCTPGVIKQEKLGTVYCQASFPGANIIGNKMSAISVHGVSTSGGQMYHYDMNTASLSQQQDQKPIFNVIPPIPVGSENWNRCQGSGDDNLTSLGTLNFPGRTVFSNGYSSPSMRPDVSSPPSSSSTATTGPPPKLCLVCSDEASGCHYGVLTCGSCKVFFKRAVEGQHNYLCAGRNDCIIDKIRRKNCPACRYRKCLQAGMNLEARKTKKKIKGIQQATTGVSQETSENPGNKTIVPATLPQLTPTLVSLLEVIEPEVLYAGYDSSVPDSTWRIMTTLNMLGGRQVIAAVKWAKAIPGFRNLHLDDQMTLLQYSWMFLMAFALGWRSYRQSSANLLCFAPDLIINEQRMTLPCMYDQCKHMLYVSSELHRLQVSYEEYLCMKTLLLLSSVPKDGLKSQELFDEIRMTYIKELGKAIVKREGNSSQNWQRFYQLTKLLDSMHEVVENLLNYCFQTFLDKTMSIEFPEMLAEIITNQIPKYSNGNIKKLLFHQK
The target is the same in experiment [6]. Nature of the experiment: GR-EFC Redistribution (AID 451; calls by dose curve; also: potency is read from the fitted curve at half-maximal effect). The note with it: CHO-K1 GR-EFC translocation, beta-gal luminescence, 2 h. A digest of the protocol:
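Translocation of GR-ED fusion to nuclear EA restores b-gal, read by luminescence after 1 h room-temperature detection. Engineered CHO-K1 biosensor cells, 1,000/well, exposed 2 h at 37 C to titrations up to 46 uM final.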

Experiment [7] has as its target Mitogen-activated protein kinase 10 (Mus musculus) (UniProt Q61831). The experiment in a line: JNK3 AlphaScreen Assay (AID 530).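 Also: kinase came from lysate of stimulated human HepG2 cells; signal reports phosphorylation of biotinylated GST-cJun 1-79 at Ser73 with 10 µM ATP; % is scaled to controls: 0 for no effect and ±100 for the full control effect.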 The note with it: JNK3 lysate, c-Jun phosphorylation; series mostly up to 11.4 µM. The method in brief: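 Room-temperature AlphaScreen kinase assay; pre-activated HepG2 lysate as JNK3 source, biotin-GST-cJun(1-79) substrate, 10 uM ATP, compound 15 min preincubation.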
On the technique in general: Bead proximity is the source of the signal in Alpha formats.

Experiment [8] deals with 3',5'-cyclic-AMP phosphodiesterase 4B (Homo sapiens) (UniProt Q07343). The experiment in a line: qHTS Assay for Inhibitors of PDE-IV (AID 607; active = well fitted activation curve with a large enough effect in the main read-out, with a control signal flat, not every such curve was filed as active; also: % of control where 0% means no effect). The note with it: HEK293 ACTOne CNG channel cells, membrane potential fluorescence; series mostly up to 22.9 µM. The method in brief:
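The readout is membrane depolarisation from a cAMP-sensing CNG channel, detected with a potential dye at ex 535/em 590. Cells were HEK293-derived (endogenous PDE-IV) at 1000 cells/well, titrated up to 22.9 uM final.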
In general terms: qHTS replaces the single test concentration by a dilution series.

Unmarked numbers belong to inactive results. Inconclusive results are not listed. Calls of active or inactive are those of the source. Unless noted, calls follow the shape of the dose curve; as a rule, active = well fitted curve in either direction with a large enough effect (not every such curve was filed as active); inconclusive = small, poorly fitted or top-dose-only effect, or another doubt; inactive = flat fitted curve, though single readings scatter. Bounds are passed on as bounds.

Sequence of Lysosomal acid glucosylceramidase (Homo sapiens) (P04062 whole entry, looked up): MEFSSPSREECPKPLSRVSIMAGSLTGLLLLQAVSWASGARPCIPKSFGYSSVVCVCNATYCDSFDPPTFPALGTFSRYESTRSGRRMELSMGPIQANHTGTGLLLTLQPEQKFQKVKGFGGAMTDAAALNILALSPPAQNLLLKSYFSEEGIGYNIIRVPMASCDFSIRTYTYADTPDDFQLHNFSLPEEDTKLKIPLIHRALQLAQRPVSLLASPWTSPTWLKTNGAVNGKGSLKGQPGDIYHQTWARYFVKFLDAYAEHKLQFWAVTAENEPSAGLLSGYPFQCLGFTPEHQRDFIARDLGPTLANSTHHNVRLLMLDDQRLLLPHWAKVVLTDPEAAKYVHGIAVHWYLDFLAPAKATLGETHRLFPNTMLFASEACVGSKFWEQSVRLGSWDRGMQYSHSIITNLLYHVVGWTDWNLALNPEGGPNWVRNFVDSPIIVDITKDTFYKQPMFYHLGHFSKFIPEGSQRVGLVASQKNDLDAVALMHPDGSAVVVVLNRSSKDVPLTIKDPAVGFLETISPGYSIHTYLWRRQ
Sequence of 3',5'-cyclic-AMP phosphodiesterase 4B (Homo sapiens) (Q07343 whole entry, looked up): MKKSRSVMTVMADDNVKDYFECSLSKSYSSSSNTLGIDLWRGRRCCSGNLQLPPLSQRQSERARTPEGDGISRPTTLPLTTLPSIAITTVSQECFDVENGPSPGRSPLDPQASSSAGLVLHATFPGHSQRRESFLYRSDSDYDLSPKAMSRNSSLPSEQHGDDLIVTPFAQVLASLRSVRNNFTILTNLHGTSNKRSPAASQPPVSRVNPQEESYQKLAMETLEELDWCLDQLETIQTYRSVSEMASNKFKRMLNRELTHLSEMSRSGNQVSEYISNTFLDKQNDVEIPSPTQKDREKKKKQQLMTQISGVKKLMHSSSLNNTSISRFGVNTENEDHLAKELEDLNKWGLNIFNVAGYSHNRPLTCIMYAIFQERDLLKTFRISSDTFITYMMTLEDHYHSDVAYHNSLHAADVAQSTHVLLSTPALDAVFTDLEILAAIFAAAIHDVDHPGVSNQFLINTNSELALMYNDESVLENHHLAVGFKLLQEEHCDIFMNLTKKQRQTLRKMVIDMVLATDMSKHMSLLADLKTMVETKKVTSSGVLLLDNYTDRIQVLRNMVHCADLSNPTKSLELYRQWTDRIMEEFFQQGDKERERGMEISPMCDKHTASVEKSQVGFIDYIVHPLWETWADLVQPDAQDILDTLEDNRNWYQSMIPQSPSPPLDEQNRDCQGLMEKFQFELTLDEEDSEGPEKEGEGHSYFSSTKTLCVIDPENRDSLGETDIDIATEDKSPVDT

In the case of `CC(C)Oc1cc(O)c2c(c1)OCC=C2CCC(=O)O`, the values for the Potency in experiment [1], in experiment [5] and in experiment [6] were > 11.4 µM, > 46 µM and > 9.22 µM, respectively. Also, the activity change, negative = inhibition in experiment [2] is 0.742%; in experiment [3], -2.86%. The activity, negative = inhibition in experiment [4] was 0.331%. The Potency entry in experiment [7] and in experiment [8] was “inactive” in each case.

As for `OC(Cc1ccccc1)(Cc1ccccc1)c1ccccc1`, the Potency was > 11.4 µM in experiment [1], > 46 µM in experiment [5] and > 9.22 µM in experiment [6]. Also, the activity change, negative = inhibition in experiment [2] is -8.82%; in experiment [3], -15.2%. Besides, in experiment [4], the activity, negative = inhibition is 11%. The Potency entry in experiment [7] and in experiment [8] was “inactive” in each case.

Consider `O=C1Nc2ccccc2[C@]1(O)Cc1ccccn1`, for which the Potency was > 11.4 µM in experiment [1], > 46 µM in experiment [5] and 0.26 µM (active) in experiment [6]. For the same compound, the activity change, negative = inhibition in experiment [2] was 1.94%; in experiment [3] it was 2.79%. For the same compound, the activity, negative = inhibition in experiment [4] was 12.1%. For the same compound, the Potency entry in experiment [7] and in experiment [8] was “inactive” throughout.

Regarding `Cn1c(=O)c2c(ncn2CCSS(=O)(=O)O)n(C)c1=O`, the Potency in experiment [1] is > 11.4 µM; in experiment [5] it was > 46 µM; in experiment [6] it was > 9.22 µM. Moreover, the activity change, negative = inhibition is -0.109% in experiment [2] and 18.1% in experiment [3]. Also, in experiment [4], the activity, negative = inhibition is -2.16%. The Potency result in experiment [7] and in experiment [8] was “inactive” each time.

As for `OC[C@@H](O)[C@@H](O)[C@@H](O)[C@@H](O)c1nc2ccc(Cl)cc2[nH]1`, the Potency in experiment [1] was > 11.4 µM; in experiment [5], > 46 µM; in experiment [6], > 9.22 µM. In addition, the figures for the activity change, negative = inhibition in experiment [2] and in experiment [3] were 4.42% and 10.1%, respectively. Besides, in experiment [4], the activity, negative = inhibition is -0.802%. Also, the Potency entry in experiment [7] and in experiment [8] was “inactive” each time.

Consider `NCCOc1ccccn1`, for which the Potency is > 11.4 µM in experiment [1], > 46 µM in experiment [5] and > 9.22 µM in experiment [6]. Also, the activity change, negative = inhibition in experiment [2] is 10%; in experiment [3] it was 1.74%. Further, the activity, negative = inhibition in experiment [4] is -2.14%. Also, the Potency entry in experiment [7] and in experiment [8] was “inactive” in each case.

Regarding `c1ccc(-c2ccc(-c3ccc(C4=NCCN4)cc3)o2)cc1`, the values for the Potency in experiment [1], in experiment [5] and in experiment [6] were > 11.4 µM, > 46 µM and > 9.22 µM, respectively. Besides, the activity change, negative = inhibition in experiment [2] was 8.2%; in experiment [3], 9.65%. Also, the activity, negative = inhibition in experiment [4] is 25.4%. Moreover, the Potency entry in experiment [7] and in experiment [8] was “inactive” in each case.

With `CC1(C)CC(=O)C(C(c2cccc(O)c2O)C2C(=O)CC(C)(C)CC2=O)C(=O)C1`, the Potency in experiment [1] was > 11.4 µM; in experiment [5], > 46 µM; in experiment [6] it was > 9.22 µM. Also, the activity change, negative = inhibition was -0.68% in experiment [2] and 2.55% in experiment [3]. Besides, in experiment [4], the activity, negative = inhibition was 1.05%. The Potency result in experiment [7] and in experiment [8] was “inactive” each time.

Consider `CCCc1cc(COC)c(C#N)c(=O)[nH]1`, for which the Potency was > 11.4 µM in experiment [1], > 46 µM in experiment [5] and > 9.22 µM in experiment [6]. In addition, the activity change, negative = inhibition was 1.77% in experiment [2] and -2.55% in experiment [3]. For the same compound, the activity, negative = inhibition in experiment [4] is 3.43%. Also, the Potency result in experiment [7] and in experiment [8] was “inactive” throughout.

For `Cn1cnc([N+](=O)[O-])c1Sc1nc(N)nc2c1ncn2[C@H]1C[C@H](O)[C@@H](CO)O1`, the Potency in experiment [1] was > 11.4 µM; in experiment [5], > 46 µM; in experiment [6], > 9.22 µM. For the same compound, the activity change, negative = inhibition in experiment [2] is -4.23%; in experiment [3], -2.48%. In addition, in experiment [4], the activity, negative = inhibition was 0.176%. The Potency result in experiment [7] and in experiment [8] was “inactive” throughout.

For `CC(=O)CSCc1ccccn1`, the Potency is > 11.4 µM in experiment [1], > 46 µM in experiment [5] and > 9.22 µM in experiment [6]. Also, the activity change, negative = inhibition in experiment [2] is 4.51%; in experiment [3] it was -1.92%. Moreover, the activity, negative = inhibition in experiment [4] was -2.34%. The Potency result in experiment [7] and in experiment [8] was “inactive” in each case.

On to `O=C(O)[C@H]1CCc2ccc3ccccc3c2[C@H]1c1cccc2ccccc12`, for which the Potency in experiment [1] was > 11.4 µM; in experiment [5], > 46 µM; in experiment [6], > 9.22 µM. The activity change, negative = inhibition in experiment [2] is -12.8%; in experiment [3], -25.8%. In experiment [4], the activity, negative = inhibition was -8.82%. For the same compound, the Potency result in experiment [7] and in experiment [8] was “inactive” each time.

For the compound `NC(=S)N/N=C\c1c[nH]c2ccccc12`, the results for the Potency in experiment [1], in experiment [5] and in experiment [6] were > 11.4 µM, > 46 µM and > 9.22 µM, respectively. Further, the activity change, negative = inhibition was 2.82% in experiment [2] and -6% in experiment [3]. The activity, negative = inhibition in experiment [4] is 13.8%. Moreover, the Potency result in experiment [7] and in experiment [8] was “inactive” each time.

Source of the values: PubChem BioAssay (NCATS).
